Assay [1] is described as follows: inhibitors of TNFa-induced NFkB p65 translocation, primary screen, imaging, HUVEC, MLSMR starter and 10KST1 sets (AID 438;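 active = inhibition above 20% together with a positive visual image hit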;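 note: compound added about 3h40 before a 20 min TNFalpha stimulation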;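 for inhibition: signal is the nuclear over cytoplasmic p65 intensity ratio per well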). The note with it: HUVEC TNFa-induced p65 nuclear translocation; cell count: measured here: nuclei count (cytotoxicity indicator), at 2.08 µM; inhibition: at 2 µM, stronger effect = higher value, 0% TNFa-plus-vehicle, 100% no-TNFa wells.
Assay [2] is described as follows: inhibitors of mutant huntingtin aggregation, primary screen, imaging, exon1htt(103Q)mCFP cells, high-content imaging (AID 483;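 active = visual image review flags a hit and inhibition of aggregation exceeds 20%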;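 note: compound exposure lasted 3 days before fixation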;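 for nuclei count: percent of the per-plate median nuclei count of sample wells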). Conditions: exon1htt(103Q)mCFP cell line, aggregate imaging, at 2 µM; inhibition of aggregation: stronger effect = higher value; nuclei count: measured here: cell count, toxicity.
A short description of assay [3]: inhibitors of E-selectin induction by TNFa, primary screen, imaging, HUVEC, immunofluorescence, MLSMR starter and 10KST1 sets (AID 487).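 For inhibition: signal is fraction of cell area covered by stained E-selectin grains.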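 For nuclei count: 100% = median nuclei count of all wells on the same plate.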 Conditions: HUVEC TNFalpha-induced E-selectin immunofluorescence imaging, at 2 µM; inhibition: stronger effect = higher value; nuclei count: measured here: cell number, toxicity.
In assay [4] the target is Voltage-gated potassium channel subunit beta-2 (Rattus norvegicus) (UniProt P62483). The assay can be described thus: KvBeta enzyme negative modulators, primary screen, biochemical, NADPH fluorescence (AID 622;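 active = fluorescence slope higher than the sample average by over 3 SD, cut at about -0.22 in these data, passing the limit was not always enough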;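 note: slope of raw intensity against log time taken from 70 to 1610 s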). Conditions: recombinant KvBeta, 4-cyanobenzaldehyde reduction, at 10 µM, stronger effect = higher value.
For assay [5] the target is unchanged. The assay can be described thus: KvBeta positive modulators, primary screen, biochemical, NADPH fluorescence (AID 623;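 active = NADPH fluorescence slope more negative than the mean of all samples by about 3 SD, 99.7% confidence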;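 note: fluorescence intensity change per second fitted from 20 to 320 s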). The note with it: Recombinant KvBeta, NADPH fluorescence decrease slope, 10 min; at 10 µM; stronger effect = lower value.
Assay [6] addresses Alpha-2C adrenergic receptor (Homo sapiens) (UniProt P18825). The assay can be described thus: modulators of alpha2C/GIRK thallium flux, primary screen, cell-based, HEK293 alpha2C/GIRK1/2 (AID 624;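 active = fluorescence slope after compound addition differing from the mean of all screened samples at 99.7% confidence, in either direction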;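 note: slope of fluorescence ratio to pre-addition baseline per second over 15 to 24 s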). Conditions: thallium flux BTC fluorescence, at 10 µM, actives lie on both sides.
Assay [7] in a line: inhibitors of Sendai virus-induced IRF3 signaling, primary screen, TLR/RLR signaling modifier project, cell-based, Sendai virus stimulus, luciferase, 10K MLSCN set (AID 602276;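 active = inhibition at or above 50% at 10 µM; inactive = inhibition below 50%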;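 note: firefly luciferase from ISG56 promoter only with Renilla not read in this screen; 0% = Sendai virus plus DMSO and 100% = medium plus DMSO without virus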). Conditions: HEK293 RL24 IRF3 luciferase reporter, at 10 µM, stronger effect = higher value. A general note: In a reporter assay the amount or activity of a reporter protein is the signal.
Assay [8] in a line: inhibitors of poly I:C-induced TLR3 signaling, primary screen, cell-based, poly I:C stimulus, luciferase, 10K MLSCN set (AID 602277;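 active = inhibition of the reporter signal at or above 50%; inactive = inhibition below 50%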). The note with it: HEK293-TLR3 RL24 IRF3 luciferase reporter, at 10 µM, stronger effect = higher value.

Active and inactive are the calls of the source.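 Rule for the calls, unless noted: active = visually confirmed hit in the image check and inhibition above 20%; inconclusive = visually confirmed hit but inhibition not above 20%; inactive = no visual hit in the image check.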

Sequence of Voltage-gated potassium channel subunit beta-2 (Rattus norvegicus) (P62483 whole entry, looked up): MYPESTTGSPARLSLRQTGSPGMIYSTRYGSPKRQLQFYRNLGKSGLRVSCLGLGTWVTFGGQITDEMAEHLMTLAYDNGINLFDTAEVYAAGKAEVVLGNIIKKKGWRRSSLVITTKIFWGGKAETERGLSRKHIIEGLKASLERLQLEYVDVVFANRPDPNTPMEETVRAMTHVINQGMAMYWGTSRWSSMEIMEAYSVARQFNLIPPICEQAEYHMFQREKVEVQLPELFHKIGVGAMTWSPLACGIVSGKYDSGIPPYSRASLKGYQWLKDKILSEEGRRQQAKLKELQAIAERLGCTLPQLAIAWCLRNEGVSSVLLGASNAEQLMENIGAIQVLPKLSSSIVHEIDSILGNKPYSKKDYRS
Sequence of Alpha-2C adrenergic receptor (Homo sapiens) (P18825 whole entry, looked up): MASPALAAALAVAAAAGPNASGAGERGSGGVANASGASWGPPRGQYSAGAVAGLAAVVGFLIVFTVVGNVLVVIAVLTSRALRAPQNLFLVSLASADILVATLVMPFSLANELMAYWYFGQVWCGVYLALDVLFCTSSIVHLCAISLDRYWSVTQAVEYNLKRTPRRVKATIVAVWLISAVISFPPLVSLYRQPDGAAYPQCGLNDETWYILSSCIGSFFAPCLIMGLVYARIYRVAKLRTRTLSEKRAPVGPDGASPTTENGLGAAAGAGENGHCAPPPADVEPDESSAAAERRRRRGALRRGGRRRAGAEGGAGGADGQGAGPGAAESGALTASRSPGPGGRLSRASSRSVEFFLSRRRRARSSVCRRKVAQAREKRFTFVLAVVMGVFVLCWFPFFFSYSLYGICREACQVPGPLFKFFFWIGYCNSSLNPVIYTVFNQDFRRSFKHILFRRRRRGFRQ

As a reminder, the inhibition is the change of the read-out against control, counted positive when it falls. Turning to `c1nc(NCC2(N3CCOCC3)CCCCC2)c2ccsc2n1`, the cell count in assay [1] came to 303. The inhibition was 17.8% (inactive) in assay [1], 20.6% (inactive) in assay [3], -0.86% (inactive) in assay [7] and 23.1% (inactive) in assay [8]. Further, the inhibition of aggregation in assay [2] is -2.2% (inactive). Moreover, the results for the nuclei count in assay [2] and in assay [3] were 93% and 87.7%, respectively. Further, the fluorescence slope in assay [4] is -0.612 (inactive). The NADPH fluorescence slope in assay [5] is -1e-05 (inactive). Also, the slope in assay [6] is 0.00518 (inactive).

For `CCC(C(=O)Nc1ccccc1C(=O)N1CCCC1)N1C(=O)c2ccccc2C1=O` (centres undefined), the cell count in assay [1] was 623. Further, the inhibition was 16.8% (inactive) in assay [1], -112% (inactive) in assay [3], 4.49% (inactive) in assay [7] and 15.4% (inactive) in assay [8]. In assay [2], the inhibition of aggregation was -16.8% (inactive). In addition, the nuclei count came out at 109% in assay [2] and 112% in assay [3]. In addition, the fluorescence slope in assay [4] is -0.356 (inactive). The NADPH fluorescence slope in assay [5] is 9.2e-06 (inactive). Also, in assay [6], the slope was 0.0034 (inactive).

`COC(=O)c1ccc(COc2ccc(C3C4=C(CCCC4=O)Nc4onc(C)c43)cc2)cc1` (centres undefined): the cell count in assay [1] stood at 303. In addition, the inhibition in assay [1] was -4.7% (inactive); in assay [3], -68.7% (inactive); in assay [7], -12.9% (inactive); in assay [8] it was -23% (inactive). For the same compound, in assay [2], the inhibition of aggregation was -8.3% (inactive). Further, the results for the nuclei count in assay [2] and in assay [3] were 112% and 118%, respectively. Also, the fluorescence slope in assay [4] is -0.479 (inactive). Also, in assay [5], the NADPH fluorescence slope was -1.7e-05 (inactive). For the same compound, the slope in assay [6] was 0.00693 (inactive).

`O=C(CSc1nnnn1C1CCCC1)N1CCN(C(=O)c2ccco2)CC1`: the cell count in assay [1] was found to be 367. Also, the inhibition in assay [1] is -10.3% (inactive); in assay [3], -54.2% (inactive); in assay [7] it was -2.14% (inactive); in assay [8] it was 16.4% (inactive). The inhibition of aggregation in assay [2] was 2% (inactive). In addition, the nuclei count worked out at 105% in assay [2] and 107% in assay [3]. For the same compound, the fluorescence slope in assay [4] is -0.483 (inactive). Also, the NADPH fluorescence slope in assay [5] is -2.2e-05 (inactive). In assay [6], the slope is 0.00599 (inactive).

As for `OC1(c2cccc(C(F)(F)F)c2)CCNCC1`, the cell count in assay [1] was 370. For the same compound, the inhibition is 1.4% (inactive) in assay [1], -19% (inactive) in assay [3], 18.9% (inactive) in assay [7] and 22.1% (inactive) in assay [8]. In assay [2], the inhibition of aggregation was -1.7% (inactive). The nuclei count in assay [2] stood at 106%; in assay [3] it was 118%. The fluorescence slope in assay [4] is -0.281 (inactive). The NADPH fluorescence slope in assay [5] was 2.4e-05 (inactive). The slope in assay [6] was 0.007 (inactive).

As to `CC1CCN(c2oc(-c3cccc4ccccc34)nc2C#N)CC1`, the cell count in assay [1] came to 610. For the same compound, the inhibition is -8.2% (inactive) in assay [1], -112% (inactive) in assay [3], -40.5% (inactive) in assay [7] and -95.3% (inactive) in assay [8]. For the same compound, the inhibition of aggregation in assay [2] was 1.2% (inactive). Besides, the nuclei count in assay [2] was 102%; in assay [3], 101%. Moreover, in assay [4], the fluorescence slope is -0.0453 (active). The NADPH fluorescence slope in assay [5] is -6.6e-07 (inactive). Besides, the slope in assay [6] was 0.00364 (inactive).

Turning to `CCSc1nnc(N2C(=O)CC(c3ccsc3)C3=C2CC(C)(C)CC3=O)s1` (centres undefined), the cell count in assay [1] amounted to 558. For the same compound, the inhibition was 0% (inactive) in assay [1], -46.6% (inactive) in assay [3], 11.7% (inactive) in assay [7] and 35.7% (inactive) in assay [8]. The inhibition of aggregation in assay [2] is 4.8% (inactive). The nuclei count in assay [2] turned out to be 109%; in assay [3] it was 115%. Besides, the fluorescence slope in assay [4] was -0.55 (inactive). In addition, the NADPH fluorescence slope in assay [5] is -4.6e-05 (inactive). Moreover, the slope in assay [6] is 0.00599 (inactive).

For the compound `CC(C)(C)NC(=O)COC(=O)c1ccc(O)cc1`, the cell count in assay [1] stood at 714. In addition, the inhibition in assay [1] was -6.7% (inactive); in assay [3], 10% (inactive); in assay [7], -6.22% (inactive); in assay [8] it was -8.12% (inactive). Moreover, the inhibition of aggregation in assay [2] was -18.1% (inactive). The nuclei count in assay [2] worked out at 98.1%; in assay [3], 101%. Moreover, in assay [4], the fluorescence slope was -0.625 (inactive). In addition, in assay [5], the NADPH fluorescence slope was 7.6e-06 (inactive). The slope in assay [6] is 0.00738 (inactive).

With `COc1cc(CN2CCSCC2)cc(OC)c1OC`, in assay [1], the cell count is 642. For the same compound, the inhibition in assay [1] is -1.9% (inactive); in assay [3] it was -13.9% (inactive); in assay [7], -4.06% (inactive); in assay [8], 20% (inactive). In addition, the inhibition of aggregation in assay [2] is 12.3% (inactive). In addition, the nuclei count stood at 60.4% in assay [2] and 98.2% in assay [3]. The fluorescence slope in assay [4] was -0.486 (inactive). Besides, the NADPH fluorescence slope in assay [5] is 2.1e-05 (inactive). Further, in assay [6], the slope was 0.00258 (inactive).

Turning to `COc1ccc(C(c2sc3nc(C)nn3c2O)N2CCCCC2)cc1` (centres undefined), in assay [1], the cell count was 639. Moreover, the inhibition was -6.4% (inactive) in assay [1], -42.5% (inactive) in assay [3], 8.51% (inactive) in assay [7] and 27.4% (inactive) in assay [8]. In addition, the inhibition of aggregation in assay [2] was -33.8% (inactive). Also, the nuclei count in assay [2] stood at 114%; in assay [3] it was 108%. Also, the fluorescence slope in assay [4] is -0.603 (inactive). In addition, the NADPH fluorescence slope in assay [5] was -4.6e-05 (inactive). Besides, in assay [6], the slope is 0.00737 (inactive).

On to `CSc1nc2ccc(S(=O)(=O)N3CCOCC3)cc2s1`, for which the cell count in assay [1] stood at 328. For the same compound, the inhibition in assay [1] is -2.2% (inactive); in assay [3] it was -22% (inactive); in assay [7] it was 17.9% (inactive); in assay [8], 15.4% (inactive). Further, the inhibition of aggregation in assay [2] was 28.3% (inactive). Besides, the figures for the nuclei count in assay [2] and in assay [3] were 95.2% and 129%, respectively. Also, in assay [4], the fluorescence slope was -0.415 (inactive). In assay [5], the NADPH fluorescence slope was -6.4e-05 (inactive). The slope in assay [6] was 0.00411 (inactive).

For the compound `O=C1c2ccccc2C(Nc2ccc(F)cc2F)N1CCN1CCOCC1` (centres undefined), the cell count in assay [1] was determined as 791. Moreover, the inhibition is 1.8% (inactive) in assay [1], -46.2% (inactive) in assay [3], 13.8% (inactive) in assay [7] and 38.8% (inactive) in assay [8]. For the same compound, the inhibition of aggregation in assay [2] is 19.4% (inactive). Besides, the nuclei count in assay [2] worked out at 101%; in assay [3], 124%. For the same compound, the fluorescence slope in assay [4] is -0.416 (inactive). Also, the NADPH fluorescence slope in assay [5] is -3.1e-05 (inactive). For the same compound, the slope in assay [6] is 0.00478 (inactive).

With `Cc1cc(=O)oc(C)c1C(=O)O`, the cell count in assay [1] amounted to 560. For the same compound, the inhibition was -13.1% (inactive) in assay [1], -3.9% (inactive) in assay [3], 9.47% (inactive) in assay [7] and 25.5% (inactive) in assay [8]. The inhibition of aggregation in assay [2] was 20.6% (inactive). The nuclei count in assay [2] came out at 88.5%; in assay [3], 114%. Also, in assay [4], the fluorescence slope was -0.451 (inactive). The NADPH fluorescence slope in assay [5] is -0.000139 (inactive). For the same compound, the slope in assay [6] is 0.00558 (inactive).

`CCOc1ccccc1C(=O)NCC(=O)OCC(=O)N1C(C)CCCC1C` (centres undefined): in assay [1], the cell count came out at 683. For the same compound, the inhibition was -3.4% (inactive) in assay [1], 26.6% (inactive) in assay [3], 11.2% (inactive) in assay [7] and 17.1% (inactive) in assay [8]. Also, the inhibition of aggregation in assay [2] is -9.7% (inactive). In addition, the results for the nuclei count in assay [2] and in assay [3] were 103% and 112%, respectively. The fluorescence slope in assay [4] is -0.615 (inactive). Further, the NADPH fluorescence slope in assay [5] is 3e-05 (inactive). In addition, in assay [6], the slope was 0.00593 (inactive).

The values above are taken from PubChem BioAssay.
